Most compounds without a hit are left out; they make up all but 4.1% or so of the library.
IDE cell activ: human IDE activators in live cells, primary screen, fluorescence polarization, HEK cells, FAbeta-B substrate | Insulin-degrading enzyme (Homo sapiens), P14735 | AID 493087, 2011 | activation, % at 5.96 µM | 340,000 tested, 0.073% active | FAbeta-B cleavage; 0% vehicle, 100% cell-free pure enzyme wells;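 active = activation above the mean of all tested compounds plus 3 SD, set per screening campaign, cut at about 17% in these data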
Target sequence (P14735 whole entry, looked up): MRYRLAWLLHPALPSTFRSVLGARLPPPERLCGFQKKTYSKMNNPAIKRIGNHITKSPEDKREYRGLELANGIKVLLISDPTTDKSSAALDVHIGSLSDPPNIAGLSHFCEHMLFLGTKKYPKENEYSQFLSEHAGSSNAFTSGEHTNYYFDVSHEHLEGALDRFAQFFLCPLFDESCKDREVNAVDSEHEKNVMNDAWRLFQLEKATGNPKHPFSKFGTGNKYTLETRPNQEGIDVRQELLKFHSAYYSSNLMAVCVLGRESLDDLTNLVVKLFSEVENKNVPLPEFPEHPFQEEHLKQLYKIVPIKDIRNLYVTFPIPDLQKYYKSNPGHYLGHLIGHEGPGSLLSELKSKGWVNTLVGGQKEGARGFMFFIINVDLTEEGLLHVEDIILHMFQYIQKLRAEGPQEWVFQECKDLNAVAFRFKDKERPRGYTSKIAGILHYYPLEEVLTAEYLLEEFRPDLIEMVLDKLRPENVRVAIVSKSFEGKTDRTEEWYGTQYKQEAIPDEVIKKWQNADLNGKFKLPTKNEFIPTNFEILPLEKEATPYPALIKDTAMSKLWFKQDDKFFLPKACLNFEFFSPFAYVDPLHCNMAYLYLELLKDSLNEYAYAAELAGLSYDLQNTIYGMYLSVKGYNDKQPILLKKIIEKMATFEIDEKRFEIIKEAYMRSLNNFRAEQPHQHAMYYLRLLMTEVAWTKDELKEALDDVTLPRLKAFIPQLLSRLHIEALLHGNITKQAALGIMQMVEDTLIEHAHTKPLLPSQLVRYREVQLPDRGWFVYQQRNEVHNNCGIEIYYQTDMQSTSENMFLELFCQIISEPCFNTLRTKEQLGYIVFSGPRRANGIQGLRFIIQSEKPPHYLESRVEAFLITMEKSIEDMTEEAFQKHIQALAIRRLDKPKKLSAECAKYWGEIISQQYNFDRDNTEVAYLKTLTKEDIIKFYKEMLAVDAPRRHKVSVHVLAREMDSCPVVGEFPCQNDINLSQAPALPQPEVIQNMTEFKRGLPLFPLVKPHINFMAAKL
PolyA inhibitor: polyadenylation inhibitors in yeast reporter cells, primary screen, luminescence, S. cerevisiae. AID 1875, 2009. 300,000 tested, 0.02% active. activity score, % at 12 µM. S. cerevisiae SKY197-pL101 polyadenylation reporter, beta-gal luminescence; efflux-impaired pdr1/pdr3 knockout yeast; score 100 = 6 SD above DMSO;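 active = lowest replicate activity score at least 50, where 100 means six control SD above control mean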;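 also: yeast exposed to compound for 9 h at 30 °C; higher score means more reporter readthrough which indicates perturbed polyadenylation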
IDE cell inh: human IDE inhibitors in live cells, primary screen, fluorescence polarization, HEK cells, FAbetaB substrate. inhibition, % at 5.59 µM. Insulin-degrading enzyme (Homo sapiens), P14735. 320,000 tested, 0.41% active. FAbetaB cleavage;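 active = percent inhibition above the average of all tested compounds plus 3 SD, set per screening campaign, cut at about 16% in these data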;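 also: IDE supplied by intact live HEK cells; FP after avidin binding of uncleaved biotin substrate so inhibition keeps polarization high; 0% = DMSO wells and 100% = 60 µM reference IDE inhibitor Ii1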
PfM18AAP inh: PfM18AAP inhibitors, malaria aminopeptidase, primary screen, biochemical, QFRET, recombinant enzyme. inhibition, % at 7.35 µM. H-Glu-NHMec fluorogenic cleavage. 290,000 tested, 1.2% active. M18 aspartyl aminopeptidase (Plasmodium falciparum 3D7);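 active = inhibition above the campaign mean inhibition over all tested compounds plus 3 SD, cut at about 28% in these data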;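 also: 0% = plate median of test compound wells and 100% = 2 mM ZnCl2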
ALR H2O2 inh: inhibitors of human ALR sulfhydryl oxidase, primary screen, biochemical, H2O2 detection, HRP-luminol luminescence, single point; FAD-linked sulfhydryl oxidase ALR (Homo sapiens), P55789; purified ALR, DTT oxidation; inhibition, % (test concentration not listed); 290,000 tested, 3.8% active; AID 485317, 2010;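 active = mean replicate inhibition above about 79%, with every replicate also reaching it, limit read from the data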
CaV13 ICDI inh: Disruptors of the CACNA1D IQ motif to Ca2+-dependent inactivation inhibitor domain association, primary screening, Förster resonance energy transfer in intact living …; HEK cells, CFP/YFP FRET ICDI-IQ, plate reader, 10 min; percent FRET-ratio fall versus neutral wells; inhibition, % at 12.3 µM; 340,000 tested, 0.098% active;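 active = mean replicate inhibition of at least 30% and at least 1% of replicates passing that level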;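 also: 0% = median of the neutral control wells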
An asterisk follows results filed as active; u = inconclusive; x = no result given.

SMILES | IDE cell activ | PolyA inhibitor | IDE cell inh | PfM18AAP inh | ALR H2O2 inh | CaV13 ICDI inh
COc1ccc2c(-c3ccccc3)cc(SC(C)C(N)=O)nc2c1 (stereo unspecified) | 3 | -1 | 7 | -7 | 11 | -5
CCn1c(=O)cc(SCC(=O)NCc2cccnc2)c2ccccc21 | 2 | -3 | 2 | 1 | -3 | -11
COc1cccc(/C=C2\SC(=S)N(CCCC(=O)N3CCCC3)C2=O)c1 | 3 | -11 | -4 | 2 | -7 | x
O=C(NCc1ccco1)c1cc(S(=O)(=O)NC2CC2)ccc1Br | 1 | x | 6 | x | -5 | -6
COC(=O)C1=C(C)N(Cc2ccccc2C(F)(F)F)C(=NCc2ccccc2C(F)(F)F)NC1c1cccc(F)c1 (stereo unspecified) | x | x | x | x | x | -11
COC(=O)C1CN(C(=O)COc2ccc(C)cc2)c2ccccc2O1 (stereo unspecified) | 0 | 1 | 0 | -1 | -3 | -18
Cc1ccc(N=c2oc3cc(O)ccc3cc2C(N)=O)cc1 | -1 | 4 | 1 | 2 | 96* | 8
COc1cnc(SCc2ccc(Cl)cc2Cl)nc1Cl | 7 | 4 | 4 | 1 | 98* | -8
CCCCn1c(NCCO)nc2ccccc21 | 7 | 12 | 5 | -2 | 98* | -6
CCCc1c(-c2ccccc2Br)ncn1Cc1ccccc1OC | x | x | x | x | x | -4
C/C(=N\Nc1nc2c(s1)CCCC2)c1ccccc1 | 1 | -7 | -3 | 15 | x | -5
CN(C)c1nc(Oc2ccc(/C=N/O)cc2)nc(N(C)C)n1 | 6 | -18 | 1 | 0 | 99* | -8
O=c1ccsn1Cc1ccccc1 | -15 | -19 | 11 | 33* | 98* | x
CCc1cccc(NC(=O)CS(=O)Cc2nc(-c3ccc(C)cc3)oc2C)c1 (stereo unspecified) | 2 | u | 1 | -7 | 99* | -3
CC1CN(C(=O)COC(=O)c2ccc(NC(=O)CC#N)cc2)CC(C)O1 (stereo unspecified) | 6 | -10 | -2 | 7 | 99* | -3
COCc1[nH][nH]c(=O)c1C=Nc1ccc(Oc2ccccc2)cc1 | 2 | 1 | 7 | 4 | 99* | -1
CCOc1ccc2[nH]c3c(N4CCc5ccccc5C4)ncnc3c2c1 | x | -8 | 28* | -1 | 2 | -2
N=c1n(N)c2ccccc2n1CC(=O)c1ccc(Br)cc1 | -3 | -10 | 2 | 0 | -6 | -4
COc1ccc(-c2nc(CS(=O)CC(=O)NCc3ccc(Cl)cc3)c(C)o2)cc1 (stereo unspecified) | 4 | -12 | 9 | 9 | 99* | -6
O=C(CSc1nccc(=O)[nH]1)Nc1ccc2c(c1)OCCO2 | 5 | 6 | 2 | 3 | 98* | -5
COc1ccccc1CCn1cnc(-c2cccc(Br)c2)c1C(C)C | x | x | x | x | x | -4
CCc1ccc(-n2cccc2/C=C2/C(=N)N3C(=NC2=O)SN=C3S(C)(=O)=O)cc1 | 1 | 8 | 8 | 4 | 58 | -5
O=C(Nc1ccc(C(=O)NC2CCCCC2)cc1)c1cccnc1 | 3 | 1 | 1 | -3 | -8 | 1
O=C(NNc1c(F)c(F)cc(F)c1F)c1ccc(Cl)nc1 | 6 | -16 | 7 | 11 | 96* | -4
N/C(=N\OC(=O)Cc1cccs1)c1ccc(Br)cc1 | 4 | 5 | 1 | 1 | -6 | -12
COc1ccc(C(=O)NCCc2nnc3ccc(SCC(=O)N4CCOCC4)nn23)cc1 | 2 | -18 | 0 | -4 | -8 | -5
O=Cc1ccc([B-](F)(F)F)o1 | x | x | x | x | x | -5
COc1cc(/C=C/c2sc3ccccc3[n+]2CCCS(=O)(=O)[O-])ccc1O | -13 | -10 | 10 | 27 | 99* | -18
O=C(O)c1cccc(NS(=O)(=O)c2ccc(S(=O)(=O)N3CCOCC3)cc2)c1 | 3 | -1 | x | -4 | x | x

Screens: PubChem BioAssay, several laboratories
